Shown is part of a subset that was picked to be rich in hits.
Pf Dd2 growth = inhibitors of Plasmodium falciparum Dd2 growth | P. falciparum Dd2 growth, SYBR Green, 72 h | Potency, µM (series often up to 28.9 µM), usual class: inhibitors | hit rate 4.3% among 120,000 | AID 1347417; active = well fitted inhibition curve with a large enough effect; also: nearly all actives have a fitted effect of over 65% in size
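Infected erythrocytes (Dd2, 0.3% parasitemia, 2.5% hematocrit final) are added to compound in RPMI-1640/Albumax II medium, grown 72 h at 37C in low oxygen, then lysed with saponin/Triton-X containing SYBR Green and read by fluorescence.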
Hits are given with their value; – = inactive; [ ] = remark or other dose.

SMILES	Pf Dd2 growth
O=C1CCCCC(CNC(=O)c2cccnc2)N1 (centres undefined)	–
CC(C)Oc1ccc(C(=O)N2CCN(CCc3ccccn3)CC2)cc1	–
O=C(Nc1ccc(Cl)cc1F)c1cc(S(=O)(=O)NC2CCCCCC2)ccc1F	–
O=C(NC1CCN(C(=O)N2CC3CC(C2)[C@H]2CCCC(=O)N2C3)CC1)c1cccs1 (some centres undefined)	–
Cc1ccc(C)c(C(=O)NC2CCCN(c3cc(-c4ccccc4)[nH]n3)C2)c1 (centres undefined)	–
COc1ccc(CN2COc3ccc4c(C)cc(=O)oc4c3C2)cc1	10µM
O=C1c2[nH]nc(-c3ccccc3O)c2C(c2ccccc2F)N1Cc1ccncc1 (centres undefined)	–
Cc1cccc(Nc2nc(N)nc(N)c2S(=O)(=O)c2ccccc2)c1	–
O=C(COc1ccc(F)cc1)Nc1cccc(-c2nnc3n2CCCC3)c1	8.9µM
CCOc1ccc(CC(=O)N2CCC(C3CCNC3)CC2)cc1OCC (centres undefined)	–
Cc1ccc(C(=O)N2CCCCCCNC(=O)[C@@H]3C[C@@H](c4nc(-c5cnccn5)no4)C[C@@H]32)s1	–
O=C(CN1C(=O)NC2(CCOCC2)C1=O)N1CCN(c2ccc(F)cc2)CC1	–
CN(C(=O)Cn1cccc1-c1nc(-c2ccc(F)cc2)no1)c1ccccc1	–
Cc1ccc(C)c(Nc2nn3c(=O)c4ccc(C(=O)NCCC5=CCCCC5)cc4nc3s2)c1	10µM
CC(C)(C)OC(=O)N1CCC(c2c(C(=O)NCc3ccco3)cnn2-c2ccc(F)cc2)CC1	7.94µM
NC(=O)c1nc(Nc2ccccc2)sc1NC(=O)c1c(F)cccc1F	–
COc1cc(-c2onc(C)c2C(=O)NCCSC)cc(OC)c1OC	–
CSc1cccc(NC(=O)Nc2ccc(-c3nnc4n3CCCC4)cc2)c1	–
COc1ccc(C2=NOC3(CCN(Cc4cccnc4)C3)C2)cc1 (centres undefined)	–
COCCNC(=O)Cc1csc2nc(C)c(-c3cc(C)n(-c4ccccc4F)n3)c(=O)n12	–
C[C@@H](NS(=O)(=O)c1ccc(Cl)cc1)c1onc(-c2cccnc2)c1C(=O)O	–
CCOc1ccc(NC(=O)NC(C)c2c(-n3cccc3)sc(C)c2C)cc1 (centres undefined)	–
CCN1C(=O)c2ccccc2S(=O)c2ccc(C(=O)N3CCN(c4ccc(F)cc4)CC3)cc21 (centres undefined)	8.91µM
CN(C)CCCn1ccnc1C1CCCN(C(=O)N(C)c2ccccc2)C1 (centres undefined)	–
COC(=O)c1c(NC(C)=O)c2cc(NC3CCN(C(C)=O)CC3)cnc2n1CC1CCCO1 (centres undefined)	–
SMILES	Pf Dd2 growth
COc1cccc(NC(=O)C2CCCN(S(=O)(=O)c3c(C)nn(C)c3C)C2)c1 (centres undefined)	–
O=C(NCCCN1CCCc2ccccc21)c1ccc(N2CC3CC(C2)[C@H]2CCCC(=O)N2C3)nc1 (some centres undefined)	11.2µM
COCC(=O)N[C@@H]1CN(C(=O)C2CC2)CC[C@@H]1c1nc(C)no1	–[5.79 µM]
COc1ccc(C(=O)N2CCC(Oc3ccc(C(=O)N(C)C)cn3)CC2)cc1	–
COC1CCCN(c2ncnc3c2CCN(C(=O)c2ccoc2)CC3)C1 (centres undefined)	–
Cc1cn2nc(C(=O)NCc3ccccc3C(F)(F)F)cc2c(N2CCCC2)n1	–
O=C1CC(c2ccccc2)N(C(=O)CNC(=O)c2nccc3ccccc23)CCCCCCN1 (centres undefined)	0.355µM
CCOC(=O)c1ccc(NC(=O)c2cc3c([nH]c2=O)CC(c2ccccc2)CC3=O)cc1 (centres undefined)	–
CCn1cc(CN(C)S(=O)(=O)c2ccc(C(=O)NC3CC3)cc2)cn1	–
CCn1ncc(N2CCC(NC(=O)c3ccc(OC)cc3)CC2)cc1=O	–
Cc1nn(-c2ccccc2)c(Oc2ccccc2F)c1CCC(=O)NCc1ccco1	7.9µM
Cc1noc(C)c1S(=O)(=O)N1CCN(C(=O)N2CC3CC(C2)[C@H]2CCCC(=O)N2C3)CC1 (some centres undefined)	–
CCOc1ccccc1NC(=O)N1CCCC(Cc2ncc(C)n2C(C)C)C1 (centres undefined)	1.78µM
O=C(O)CCCC(=O)N1C[C@@H](C(=O)O)[C@H](c2ccc3c(c2)OCO3)C1	–
Cc1cc(=O)n(CC(=O)Nc2ccc(Br)cc2)c(N2CCN(c3ccccc3)CC2)n1	–
CCOC(=O)N1CCc2c(sc(NCc3cccs3)c2C(=O)Nc2ccc(OC)cc2OC)C1	–
Cc1ccc(NC(=O)N2C[C@@H](F)C[C@H]2C(=O)N2CCc3ccccc3C2)cc1	–
CCn1cc(CN2C[C@@H](CO)[C@H](NC(=O)C3CC3)C2)cn1	–
COc1ccccc1-c1ccnc(N[C@H]2CO[C@H]3[C@@H]2OC[C@@H]3NS(=O)(=O)c2cccs2)n1	–
CCCc1nc(C)cc(N2CCC(NCCc3ccc(Cl)cc3)CC2)n1	10µM
Cc1ccccc1Cn1cc(-c2ccncc2)cc1C(=O)N1CCCC(C)C1 (centres undefined)	10µM
COC(=O)CNC(=O)C1CCc2nnc(CNC(=O)Nc3cccnc3)n21 (centres undefined)	–
O=C1NC2(CCN(CC3CCCCC3)CC2)COc2ccccc21	10µM
COc1cc(C2Nc3ccccc3-c3cc(C)nn32)ccc1O (centres undefined)	–
O=C1CC(c2ccccc2)N(C(=O)CNC(=O)c2cccnc2)CCCCCCN1 (centres undefined)	–
SMILES	Pf Dd2 growth
CCn1c2ccccc2c2cc(CN3CCN(Cc4cc(OC)c(O)c(OC)c4)CC3)ccc21	11.2µM
COCC(=O)NC[C@H]1O[C@@H](CO)[C@@H](O)[C@H]1N1CCC(C)CC1	–
Cc1ccc(-n2ncc(C(=O)NCCCN3CCN(C)CC3)c2C2CCN(C(=O)OC(C)(C)C)CC2)c(C)c1	–
C[C@@H](NC(=O)c1cccn1C)c1onc(-c2cccnc2)c1C(=O)O	–
CCc1ccc(NC(=O)C(C)C2CCOCC2)cc1 (centres undefined)	–
CC(C)c1cccc(NC(=O)c2ccc3c(c2)N(C)C2CCCCN2C3=O)c1 (centres undefined)	–
CCOc1ccc(NC(=O)c2ccc3c(c2)N(CC)C2CCCCN2C3=O)cc1 (centres undefined)	5µM
Cc1nnc(CN(C)C(=O)CC(c2ccccc2)c2ccc(Cl)cc2)o1 (centres undefined)	–
CCOc1cccc(C2Nc3ccccc3-c3cc(C)nn32)c1O (centres undefined)	1µM
CCCS(=O)(=O)N1CCC(CC(=O)NCc2ccccc2)C1 (centres undefined)	–
O=C(c1ccncc1)N1CCCC(COc2ccccc2C(=O)N2CCOCC2)C1 (centres undefined)	–
O=C(CN1C(=O)COc2ccc(C(=O)COc3ccc(F)cc3)cc21)NCCc1ccccc1	–
Cc1ccc(-n2c(/C=C/c3cccs3)nc3ccccc3c2=O)cc1C	8.9µM
O=C(CN1C(=O)NC2(CCOCC2)C1=O)Nc1ccc2c(c1)OCCO2	–
COc1ccc(NC(=O)c2cn(CC(C)C)c(=O)c3cc(OC)c(OC)cc23)cc1Cl	11.2µM
CC(=O)Nc1cccc(-c2nc(-c3c(C)noc3C)cc3cc(C)oc23)c1	–
CCOC(=O)c1ccc(NC(=O)Cn2cccc2-c2nc(-c3ccc(OC)c(F)c3)no2)cc1	–
CCn1cc(S(=O)(=O)c2cc(C)cc(C)c2)c(=O)c2cc(F)c(N3CCCCC3)cc21	–
CCC(CC)C(=O)NC[C@H]1O[C@@H](CC(=O)NC(C)C)[C@H](O)[C@@H]1O	–
Cc1nc(N2CCCC2)ncc1C(=O)Nc1ccc(OC(F)(F)F)cc1	–
CCc1nnc2ccc(NCc3ccc(F)cc3)nn12	7.1µM
CC1(C(=O)N2CCN(c3ccccn3)CC2)CCCCC(=O)N1 (centres undefined)	–

Bioassay records as filed in PubChem.
